Data taken from PubChem BioAssay (NCI).
Compounds without any hit were thinned out: in the full panel of roughly 83,000, 20% have a hit.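 Cells were grown in 96-well plates and exposed to the test compound at a single concentration for 48 hours; results are reported as percent growth, with values below 10 considered active.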 Activity calls are given as the source filed them.

system: OVCAR-4 ovarian; test: NCI-60 one-dose screen, 48 h (100 = growth as untreated, 0 = no growth, -100 = all killed); conditions: 10 µM unless noted

| SMILES | growth |
| --- | --- |
| COc1ccc([C@H]2[C@H](O)C(=O)N2c2cc(OC)c(OC)c(OC)c2)cc1Cl | 74.4% (inactive) |
| COc1cc2c3c(n(CCCNCC4CC4)c(=O)c2cc1OC)-c1cc2c(cc1C3=O)OCO2 | 1.27% (active) |
| O=C(Cn1cc(CN2C(=O)c3ccc([N+](=O)[O-])cc3C2=O)nn1)Nc1ccccc1Br | 113% (inactive) |
| COc1ccc(NC(=O)Cn2cc(CN3C(=O)c4ccc([N+](=O)[O-])cc4C3=O)nn2)cc1 | 112% (inactive) |
| COc1cc2c3c(n(CCCNC4CCCC4)c(=O)c2cc1OC)-c1cc2c(cc1C3=O)OCO2 | 71.9% (inactive) |
| CS(=O)c1nccc(-c2c(-c3ccc(F)c(OCCc4ccccc4)c3)nc3sccn23)n1 (stereo not drawn) | 102% (inactive) |
| COc1cc2c3c(n(CCCNC4CCC4)c(=O)c2cc1OC)-c1cc2c(cc1C3=O)OCO2 | -57.9% (active) |
| O=S(=O)(Nc1ccc(-n2cnc3cc(-c4ccc(O)cc4)ccc32)cc1)C1CC1 | 78.2% (inactive) |
| N#Cc1ccc(S(=O)(=O)Nc2ccc(-c3cnc(N)[nH]3)cc2)cc1 | 104% (inactive) |
| Cn1cc(-c2nn3cc(-c4cccnc4)nc3s2)c2cc(F)ccc21 | 104% (inactive) |
| COc1ccc2oc3c4[nH]c5ccccc5c4c4c(c3c2c1)C(=O)N(O)C4=O | 104% (inactive) |
| COc1ccc(/C(C)=C(\c2ccc(Cl)cc2)c2ccc(OCCN)cc2)cc1 | 90.3% (inactive) |
| COc1ccc2c(c1)c(-c1nn3c(=O)cc(-c4ccccc4)nc3s1)cn2C | 67.4% (inactive) |
| Cc1ccccc1/C=C/c1nn2c(-c3ccoc3C)nnc2s1 | 99.6% (inactive) |
| Cn1cc(-c2nn3cc(-c4cccnc4)nc3s2)c2ccccc21 | 76.6% (inactive) |
| COc1ccc(-c2cc(-c3cccc4ccccc34)n3c(n2)nc2ccccc23)cc1OC | 71.9% (inactive) |
| Cn1c2ccc(Br)cc2c2c3c(c4c5cc(F)ccc5oc4c21)C(=O)N(O)C3=O | 103% (inactive) |
| O=C(Cn1cc(CN2C(=O)c3ccc([N+](=O)[O-])cc3C2=O)nn1)Nc1ccc(F)cc1Cl | 106% (inactive) |
| O=C1c2c(c3c4ccc(Br)cc4oc3c3[nH]c4ccccc4c23)C(=O)N1CCO | 89.7% (inactive) |

| SMILES | growth |
| --- | --- |
| CCOC(=O)CC(=O)CSC1=NC2C(NN1)N(C)C(=O)N2C (stereo not drawn) | 88.9% (inactive) |
| Cn1c2ccccc2c2c3c(c4c5ccc(Br)cc5oc4c21)C(=O)N(O)C3=O | 85.3% (inactive) |
| CCNCCCn1c2c(c3cc(OC)c(OC)cc3c1=O)C(=O)c1cc(OC)cnc1-2 | 6.87% (active) |
| C=CCn1c(SCC(=O)Nc2cccc(C(=O)/C=C/c3cccc([N+](=O)[O-])c3)c2)nc2ccccc2c1=O | 92% (inactive) |
| COc1ccc2c(c1)oc1c3[nH]c4ccccc4c3c3c(c21)C(=O)N(O)C3=O | 77.9% (inactive) |
| COc1cc2c3c(n(CCCN4CCC[C@H]4C(N)=O)c(=O)c2cc1OC)-c1cc2c(cc1C3=O)OCO2 | 21.7% (inactive) |
| C=CCn1c(SCC(=O)Nc2cccc(C(=O)/C=C/c3ccc(Br)cc3)c2)nc2ccccc2c1=O | 87.9% (inactive) |
| CS(=O)(=O)c1ccc2c(c1)c1c(n2C(=O)c2ccc(Cl)cc2)CCCC1 | 66.4% (inactive) |
| COc1ccc([C@H]2[C@H](O)C(=O)N2c2cc(OC)c(OC)c(OC)c2)cc1O | 70.3% (inactive) |
| Cc1occc1-c1nc2s/c(=C\c3cn(-c4ccccc4)nc3-c3ccccc3)c(=O)n2n1 | 97% (inactive) |
| COc1cc2c3c(n(CCCNC4CCCCC4)c(=O)c2cc1OC)-c1cc2c(cc1C3=O)OCO2 | 93.2% (inactive) |
| COc1ccc(-c2no[n+]([O-])c2Nc2ccccc2Br)cc1 | 101% (inactive) |
| C/C(Cc1ccc(Cl)cc1)=C(/c1ccccc1)c1ccc(OCCN)cc1 | 101% (inactive) |
| COc1cnc2c(c1)C(=O)c1c-2n(CCCNCC2CC2)c(=O)c2cc(F)ccc12 | -4.75% (active) |
| COc1cnc2c(c1)C(=O)c1c-2n(CCCn2ccnc2)c(=O)c2cc(OC)c(OC)cc12 | -18.3% (active) |
| C=CCn1c(SCC(=O)Nc2cccc(C(=O)/C=C/c3ccccc3)c2)nc2ccccc2c1=O | 88% (inactive) |
| COc1cc2c3c(n(CCCN4CCCC4)c(=O)c2cc1OC)-c1cc2c(cc1C3=O)OCO2 | -59.2% (active) |
| N#C/C(=C\c1ccc(-c2ccc(F)cc2)o1)C(=O)Nc1ncc(Cc2ccc(Cl)cc2Cl)s1 | -40.3% (active) |
| Cc1ccc(-c2nnc3sc(C4=Cc5ccccc5OC=C4)nn23)cc1 | 99.2% (inactive) |
